Reference: PubChem BioAssay

tested on: XIP peptide (Xip251-270) binding; assay: small-molecule binders of XIP peptide, primary screen, biochemical, small-molecule microarray, fluorescence 635/667 nm, 0.1 µg/mL protein (AID 1182); conditions: fluorescent protein binding, 635 nm, higher = more signal, called active from +8 up or from −8 down

Composite z-score, inactive:
O=C1[C@H]2[C@H]3[C@H](O)[C@H](O)CC(=NOCc4ccccc4)[C@H]3CC[C@H]2C(=O)N1C1CCCCC1 0.288
C[C@@H](c1ccccc1)N1C(=O)[C@H]2[C@H]3[C@H](O)[C@H](O)CC(=NNC(=O)OCc4ccccc4)[C@@H]3CC[C@H]2C1=O 0.101
C[C@H]1CC[C@@H](C(=O)O)N[C@@H]1c1ccc(C#Cc2ccccc2)cc1 -0.125
C[C@H]1CC[C@H]2C(=O)N[C@H](Cc3ccccc3)C(=O)N2[C@@H]1c1ccccc1 0.469
O=C(NN=C1C[C@@H](O)[C@@H](O)[C@@H]2[C@@H]3C(=O)N(Cc4ccc5c(c4)OCO5)C(=O)[C@@H]3CC[C@@H]12)OCc1ccccc1 0.244
CCc1cc2c(nc1CC)CCN(CCC(C)=NOCC[C@@H]1C=C[C@H](OC(C)=O)[C@@H](COC(C)=O)O1)C2 -0.0297
CCN1C(C)=C(C(=O)OC)[C@@H](c2ccccc2)N2C(=O)[C@](O)(C(=O)OC)CC(C(C)=O)=C12 0.181
CCN1C(=O)[C@H]2[C@H]3[C@H](O)[C@H](O)CC(=NOC[C@@H](O)[C@H]4O[C@@H]5OC(C)(C)O[C@@H]5[C@H]4O)[C@@H]3CC[C@H]2C1=O -0.0371
CCOC(=O)[C@H](Cc1ccccc1)NC(=O)CCC1CC(OC(=O)NCc2ccc3c(c2)OCO3)CC2(CCCC(COC(=O)NCCOC)O2)O1 (stereo partly specified) 0.247
CC(CCN1CCCCc2nc(C)c(C)cc21)=NO[C@@H](C)c1cc(-c2c(C)cc(C)cc2C)no1 0.107
CCCC[C@H]1CN2[C@@H](CC[C@@H](C)[C@@H]2c2ccc(Br)cc2)C(=O)O1 0.977
CC(=O)OC[C@H]1O[C@H](CCON=C(C)C)C=C[C@@H]1OC(C)=O -0.843
CC(C)=CCCC(C)=CCON=C1C[C@@H](O)[C@@H](O)[C@@H]2[C@@H]3C(=O)N(Cc4ccc5c(c4)OCO5)C(=O)[C@@H]3CC[C@@H]12 1.07
CCOC(=O)[C@H](Cc1ccccc1)NC(=O)CCC1CC(OC(=O)NCCc2ccc(F)cc2)CC2(CCCC(COC(=O)NCCOc3ccccc3)O2)O1 (stereo partly specified) -0.337
COc1ccc(O[C@H]2C=C[C@@H](c3ccccc3)O[C@@H]2CO)cc1 0.0493
CO[C@H]1COC(=O)CC=C[C@@H](C)COC(=O)[C@H]2CCCN2C(=O)CC=C[C@H]1C 0.0735
CC(C)=NO[C@@H](C)c1cn([C@H](CO)Cc2ccccc2)nn1 -0.407
COC(=O)[C@H](C)NC(=O)CCC1CC(OC(=O)NCCc2ccc(F)cc2)CC2(CCCC(COC(=O)NCC3CCCCC3)O2)O1 (stereo partly specified) -0.0255
CC(C)C(=O)N[C@H]1CCCN1C(=O)C=Cc1ccccc1 0.934
COC(OC)[C@@H](C)[C@H](OC)[C@@H](C)[C@H](OC)c1ccccc1 -0.17
CC(C)CON=C1C[C@@H](O)[C@@H](O)[C@@H]2[C@@H]3C(=O)N(c4ccc(F)cc4F)C(=O)[C@@H]3CC[C@@H]12 0.681
CON=C(C)CCN1CCCCc2nc(C)c(C)cc21 0.0459
COC(=O)[C@H](C)NC(=O)CCC1CC(OC(=O)NCc2cccc3ccccc23)CC2(CCCC(COC(=O)NCCc3ccccc3OC)O2)O1 (stereo partly specified) -0.0645
OC[C@H]1O[C@H](C#Cc2ccccc2)C=C[C@@H]1O 0.0849
CCOC(=O)[C@H](CC(C)C)NC(=O)CCC1CC(OC(=O)NCc2ccc3c(c2)OCO3)CC2(CCCC(COC(=O)NCCc3ccccc3OC)O2)O1 (stereo partly specified) 0.677
C[C@@H]1CC[C@H]2C(=O)O[C@@H](CN=[N+]=[N-])CN2[C@H]1c1ccc(Br)cc1 0.223
CO[C@@H]1COC(=O)CC=C[C@H](C)[C@H](OC)COC(=O)[C@@H]2CCCN2C(=O)CC=C[C@H]1C 0.233
COc1ccc(COC(=O)NN=C2C[C@@H](O)[C@@H](O)[C@@H]3[C@@H]4C(=O)N(C5CCCCC5)C(=O)[C@@H]4CC[C@@H]23)cc1 0.524
CCN1C(=O)[C@H]2[C@H]3[C@H](O)[C@H](O)CC(=NO[C@@H]4O[C@H](CO)[C@@H](O)[C@H](O)[C@H]4O)[C@H]3CC[C@H]2C1=O -0.0195
COC(=O)[C@@H]1CC[C@H](C)[C@@H](c2ccc(Br)cc2)N1C[C@@H](O)CN=[N+]=[N-] -0.193
COC(=O)[C@H](C)NC(=O)CC=C[C@@H](C)[C@@H]1C=C[C@H](O)[C@@H](CO)O1 0.672
CC(C)=NOC[C@@H](O)[C@H]1O[C@@H]2OC(C)(C)O[C@@H]2[C@H]1O 0.524
CCOC(=O)[C@H](CC(C)C)NC(=O)CCC1CC(OC(=O)NCc2ccc3c(c2)OCO3)CC2(CCCC(COC(=O)NCCOC)O2)O1 (stereo partly specified) 0.685
CCOC(=O)CCN1C(=O)[C@H]2[C@H]3[C@H](O)[C@H](O)CC(=NO[C@@H]4O[C@H](CO)[C@@H](O)[C@H](O)[C@H]4O)[C@H]3CC[C@H]2C1=O 0.234
C[C@@H]1CC[C@H]2C(=O)OC(Cc3ccccc3)CN2[C@H]1c1ccc(Br)cc1 (stereo partly specified) -0.0207
O=C1[C@H]2[C@H]3[C@H](O)[C@H](O)CC(=NO[C@@H]4O[C@H](CO)[C@@H](O)[C@H](O)[C@H]4O)[C@H]3CC[C@H]2C(=O)N1C[C@@H]1CCCO1 -0.48
